# Measurements as given in the supplement of paper PMC8728848.
# About 410 targets per protein were measured; listed, in parts, are those with the strongest signals and a random draw of the rest.
# What was measured:
# Experiment in all cases: glycan array binding signal (z-score within array); higher = stronger binding
# Conditions in all cases: glycan notation: IUPAC condensed, linker removed
# [1] = biological target: GlcNAc(b1-3)Gal(b1-4)GlcNAc(b1-3)Gal(b1-4)GlcNAc
# Summary of the method: (§1)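 Glycan array data were curated from 3228 arrays in the Consortium for Functional Glycomics database and kept only where the protein sequence was available. Glycan names were converted to IUPAC-condensed notation, and columns mapping to the same glycan were averaged. The binding signal is a within-array Z-score, averaged across arrays of the same protein sequence at different concentrations or buffers and across linkers. Negative Z-scores can be read as non-binding.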
# [2] = biological target: GlcNAc(b1-3)Gal(b1-4)GlcNAc(b1-3)Gal(b1-4)GlcNAc(b1-2)Man(a1-3)[GlcNAc(b1-3)Gal(b1-4)GlcNAc(b1-3)Gal(b1-4)GlcNAc(b1-2)Man(a1-6)]Man(b1-4)GlcNAc(b1-4)[Fuc(a1-6)]GlcNAc
# Summary of the method: as §1
# [3] = biological target: GlcNAc(b1-3)Gal(b1-4)GlcNAc(b1-3)Gal(b1-4)GlcNAc(b1-3)Gal(b1-4)GlcNAc(b1-3)Gal(b1-4)GlcNAc(b1-2)Man(a1-3)[GlcNAc(b1-3)Gal(b1-4)GlcNAc(b1-3)Gal(b1-4)GlcNAc(b1-3)Gal(b1-4)GlcNAc(b1-3)Gal(b1-4)GlcNAc(b1-2)Man(a1-6)]Man(b1-4)GlcNAc(b1-4)[Fuc(a1-6)]GlcNAc
# Summary of the method: as §1
# [4] = biological target: GlcNAc(b1-3)Gal(b1-4)GlcNAc(b1-3)Gal(b1-4)GlcNAc(b1-3)Gal(b1-4)GlcNAc(b1-3)Gal(b1-4)GlcNAc(b1-2)[GlcNAc(b1-3)Gal(b1-4)GlcNAc(b1-3)Gal(b1-4)GlcNAc(b1-3)Gal(b1-4)GlcNAc(b1-3)Gal(b1-4)GlcNAc(b1-6)]Man(a1-6)[GlcNAc(b1-3)Gal(b1-4)GlcNAc(b1-3)Gal(b1-4)GlcNAc(b1-3)Gal(b1-4)GlcNAc(b1-3)Gal(b1-4)GlcNAc(b1-2)Man(a1-3)]Man(b1-4)GlcNAc(b1-4)[Fuc(a1-6)]GlcNAc
# Summary of the method: as §1
# [5] = biological target: GlcNAc(b1-3)Gal(b1-4)GlcNAc(b1-3)Gal(b1-4)GlcNAc(b1-3)GalNAc
# Summary of the method: as §1
# [6] = biological target: GlcNAc(b1-3)Gal(b1-4)GlcNAc(b1-6)[Gal(b1-3)]GalNAc
# Summary of the method: as §1
# [7] = biological target: GlcNAc(b1-3)Man
# Summary of the method: as §1
# [8] = biological target: GlcNAc(b1-4)GlcNAc(b1-4)GlcNAc(b1-4)GlcNAc(b1-4)GlcNAc
# Summary of the method: as §1
# [9] = biological target: Man(a1-2)Man(a1-6)[Man(a1-3)]Man(a1-6)[Man(a1-2)Man(a1-2)Man(a1-3)]Man(b1-4)GlcNAc(b1-4)GlcNAc
# Summary of the method: as §1
# [10] = biological target: MurNAc(b1-4)GlcNAc
# Summary of the method: as §1
# [11] = biological target: Neu5Ac(a2-3)Gal(b1-3)GalNAc(b1-4)[Neu5Ac(a2-8)Neu5Ac(a2-3)]Gal(b1-4)Glc
# Summary of the method: as §1
# [12] = biological target: Neu5Ac(a2-3)Gal(b1-3)GlcNAc(b1-2)Man(a1-3)[Neu5Ac(a2-3)Gal(b1-3)GlcNAc(b1-2)Man(a1-6)]Man(b1-4)GlcNAc(b1-4)GlcNAc
# Summary of the method: as §1
# [13] = biological target: Neu5Ac(a2-3)Gal(b1-3)GlcNAc(b1-6)GalNAc
# Summary of the method: as §1
# [14] = biological target: Neu5Ac(a2-3)Gal(b1-4)GlcNAc(b1-3)Gal(b1-3)GlcNAc
# Summary of the method: as §1
# [15] = biological target: Neu5Ac(a2-3)Gal(b1-4)[Fuc(a1-3)]GlcNAc(b1-3)GalNAc
# Summary of the method: as §1
# [16] = biological target: Neu5Ac(a2-3)[GalNAc(b1-4)]Gal(b1-4)Glc
# Summary of the method: as §1
# [17] = biological target: Neu5Ac(a2-6)Gal(b1-4)GlcNAc(b1-2)Man(a1-3)[Gal(b1-4)GlcNAc(b1-2)Man(a1-6)]Man(b1-4)GlcNAc(b1-4)GlcNAc
# Summary of the method: as §1
# [18] = biological target: Neu5Ac(a2-6)Gal(b1-4)GlcNAc(b1-2)Man(a1-3)[Neu5Ac(a2-6)Gal(b1-4)GlcNAc(b1-2)Man(a1-6)]Man(b1-4)GlcNAc(b1-4)[Fuc(a1-6)]GlcNAc
# Summary of the method: as §1
# [19] = biological target: Neu5Ac(a2-6)Gal(b1-4)GlcNAc(b1-2)Man(a1-6)Man(b1-4)GlcNAc(b1-4)GlcNAc
# Summary of the method: as §1
# [20] = biological target: Neu5Ac(a2-6)Gal(b1-4)GlcNAc(b1-3)Gal(b1-3)GlcNAc
# Summary of the method: as §1
# [21] = biological target: Neu5Ac(a2-6)Gal(b1-4)GlcNAc(b1-3)Gal(b1-4)GlcNAc(b1-3)Gal(b1-4)GlcNAc(b1-2)Man(a1-3)[Neu5Ac(a2-6)Gal(b1-4)GlcNAc(b1-3)Gal(b1-4)GlcNAc(b1-3)Gal(b1-4)GlcNAc(b1-2)Man(a1-6)]GalNAc
# Summary of the method: as §1
# [22] = biological target: Neu5Ac(a2-6)Gal(b1-4)GlcNAc(b1-3)Gal(b1-4)GlcNAc(b1-3)GalNAc
# Summary of the method: as §1
# [23] = biological target: Neu5Ac(a2-6)Gal(b1-4)GlcNAc(b1-3)Gal(b1-4)GlcNAc(b1-3)[Neu5Ac(a2-6)Gal(b1-4)GlcNAc(b1-3)Gal(b1-4)GlcNAc(b1-6)]GalNAc
# Summary of the method: as §1
# [24] = biological target: Neu5Ac(a2-8)Neu5Ac(a2-3)Gal(b1-3)GalNAc(b1-4)[Neu5Ac(a2-8)Neu5Ac(a2-3)]Gal(b1-4)Glc
# Summary of the method: as §1
# [25] = biological target: Neu5Ac(a2-8)Neu5Ac(a2-3)[Gal(b1-3)GalNAc(b1-4)]Gal(b1-4)Glc
# Summary of the method: as §1
# [26] = biological target: Neu5Ac9Ac(a2-6)Gal(b1-4)GlcNAc
# Summary of the method: as §1
# [27] = biological target: Neu5Gc(a2-6)Gal(b1-4)GlcNAc
# Summary of the method: as §1
# [28] = biological target: Neu5Gc(a2-8)Neu5Ac(a2-3)Gal(b1-4)GlcNAc
# Summary of the method: as §1
binder,measurement,setting,value
LlpA (Arthrobacter sp) (protein) MGSSHHHHHHSSGLVPRGSHMTLHPETALRPGAAATSPNSRYRLLYQTDGNLVLYGPDGPLWDSGTNGHGAGACIMQADGNLVLYGPNDEYVWDTETDNNPGSRLVIQDDGNAVIYRPDGSPLWATETCQPPGSADSHVLQSGSTLTPTHGIRSANGLYGLLYQTDGNLVFYGPDGPLWDSGTNGRGAGACIMQPDGNLVLYGPHDEYVWDTETDNNPGSRLVIQDDGNAVIYRPDGNPTWVTGTH,glycan array binding signal (z-score),[1],-0.689
same,glycan array binding signal (z-score),[2],2.11
same,glycan array binding signal (z-score),[3],2.07
same,glycan array binding signal (z-score),[4],1.82
same,glycan array binding signal (z-score),[5],0.18
same,glycan array binding signal (z-score),[6],-0.319
same,glycan array binding signal (z-score),[7],1.02
same,glycan array binding signal (z-score),[8],0.068
same,glycan array binding signal (z-score),[9],0.31
same,glycan array binding signal (z-score),[10],-0.798
same,glycan array binding signal (z-score),[11],-0.752
same,glycan array binding signal (z-score),[12],-0.65
same,glycan array binding signal (z-score),[13],0.849
same,glycan array binding signal (z-score),[14],0.273
same,glycan array binding signal (z-score),[15],1.8
same,glycan array binding signal (z-score),[16],0.446
same,glycan array binding signal (z-score),[17],-0.376
same,glycan array binding signal (z-score),[18],2.31
same,glycan array binding signal (z-score),[19],0.4
same,glycan array binding signal (z-score),[20],-0.33
same,glycan array binding signal (z-score),[21],2.47
same,glycan array binding signal (z-score),[22],0.214
same,glycan array binding signal (z-score),[23],0.568
same,glycan array binding signal (z-score),[24],1.98
same,glycan array binding signal (z-score),[25],0.321
same,glycan array binding signal (z-score),[26],0.62
same,glycan array binding signal (z-score),[27],-0.005
same,glycan array binding signal (z-score),[28],-0.504
